# PAFAH2 inh: PAFAH2 enzyme inhibitors, primary screen, biochemical, fluorescence polarization, human; inhibition, % at 3.39 µM; 0.99% of 340,000 active; recombinant PAFAH2, FP-rhodamine activity probe; Platelet-activating factor acetylhydrolase 2, cytoplasmic (Homo sapiens), Q99487;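 active = inhibition above the mean over all tested compounds plus 3 SD, cut at about 30% in these data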;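 also: inhibitors block probe labeling of enzyme so polarization drops; 0% = enzyme with DMSO and 100% = wells lacking PAFAH2 protein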
# PAFAH1B2 inh: PAFAH1B2 enzyme inhibitors, primary screen, biochemical, fluorescence polarization, human; Platelet-activating factor acetylhydrolase IB subunit alpha2 (Homo sapiens), P68402; recombinant PAFAH1B2, FP-rhodamine activity probe; inhibition, % at 3.39 µM; 1.2% of 340,000 active;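 active = inhibition above the mean of all tested compounds plus 3 SD, cut at about 24% in these data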;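 also: 0% = enzyme with DMSO and 100% = wells lacking PAFAH1B2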
# Target sequence (P68402 whole entry, looked up): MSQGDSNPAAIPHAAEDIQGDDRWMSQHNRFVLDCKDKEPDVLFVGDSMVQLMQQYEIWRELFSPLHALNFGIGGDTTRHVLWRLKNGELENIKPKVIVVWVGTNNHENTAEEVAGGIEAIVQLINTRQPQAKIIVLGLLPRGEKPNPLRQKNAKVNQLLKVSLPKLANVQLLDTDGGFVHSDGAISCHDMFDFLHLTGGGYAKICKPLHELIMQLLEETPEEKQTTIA
# pPAFAH FP inh: pPAFAH enzyme inhibitors, primary screen, biochemical, fluorescence polarization, human | 1.5% of 330,000 active | inhibition, % at 3.39 µM | recombinant pPAFAH, FP-rhodamine probe fluorescence polarization | Platelet-activating factor acetylhydrolase (Homo sapiens), Q13093;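 active = inhibition above the mean inhibition across the screen plus 3 SD, cut at about 25% in these data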;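 also: inhibitors block binding of the rhodamine activity-based probe so polarization drops; 0% = enzyme with DMSO and 100% = wells lacking pPAFAH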
# PAFAH1B3 FP inh: PAFAH1B3 enzyme inhibitors, primary screen, biochemical, fluorescence polarization, human; Platelet-activating factor acetylhydrolase IB subunit alpha1 (Homo sapiens), Q15102; recombinant PAFAH1B3, FP-rhodamine probe; 0.28% of 340,000 active; inhibition, % at 3.39 µM; AID 492972, 2010;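 active = inhibition above the screen-wide average of all tested compounds plus 3 SD, cut at about 25% in these data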;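 also: 0% = enzyme with DMSO only and 100% = wells lacking PAFAH1B3 protein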
# Target sequence (Q15102 whole entry, looked up): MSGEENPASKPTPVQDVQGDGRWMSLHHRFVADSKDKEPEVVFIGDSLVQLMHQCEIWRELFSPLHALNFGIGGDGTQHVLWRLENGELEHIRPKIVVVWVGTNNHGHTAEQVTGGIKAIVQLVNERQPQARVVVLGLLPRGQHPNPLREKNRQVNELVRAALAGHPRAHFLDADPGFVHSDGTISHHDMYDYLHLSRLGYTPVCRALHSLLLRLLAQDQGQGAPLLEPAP
# HTRA1 inhibitor: HTRA1 serine protease inhibitors, primary screen, biochemical, fluorescence polarization, HTS; Q92743; 0.5% of 340,000 active; AID 504803, 2011; recombinant HTRA1, FP-rhodamine activity-based probe; inhibition, % at 5.96 µM; in the data active = inhibition above about 36%;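 also: 0% = enzyme with DMSO and 100% = wells lacking enzyme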
# DAGLB inhibitor: DAGLB lipase inhibitors, primary screen, biochemical, fluorescence, HTS | inhibition, % at 5.17 µM | AID 504411, 2011 | Diacylglycerol lipase-beta (Homo sapiens), Q8NCG7 | 0.059% of 340,000 active | HEK293T DAGLB membrane lysate, EnzChek fluorogenic substrate; in the data active = inhibition above about 34%;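 also: 0% = enzyme with vehicle and 100% = wells lacking enzyme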
# Starred values were filed as active, the others as inactive; nt = no result shown. This is a sample that favours compounds with a hit; in the whole collection about 2.8% have one here.
SMILES,PAFAH2 inh,PAFAH1B2 inh,pPAFAH FP inh,PAFAH1B3 FP inh,HTRA1 inhibitor,DAGLB inhibitor
O=C1NN(c2ccccc2)C(=O)/C1=C/c1ccc(-c2ccc(Cl)c(C(=O)O)c2)o1,17,7,nt,23,7,3
O=C(NCc1cccnc1)c1cc(Sc2cccc(Cl)c2)nc2ccccc12,10,2,33*,-4,-17,-1
Cc1ccc(S(=O)(=O)N2CCOCC2)cc1NC(=O)COC(=O)COc1cccc2c1OC(C)(C)C2,5,3,3,1,-2,-6
CC(C)(C)c1ccc(OCC(=O)N2CCN(c3ncccn3)CC2)cc1,16,3,26*,-4,-7,-4
COc1ccc([N+](=O)[O-])cc1N(CC(=O)NCCSc1ccc(C)cc1)S(C)(=O)=O,8,31*,-7,4,-1,0
CCN(CC)C(=O)C1=C(C)N(Cc2ccc(OC)cc2)C(=O)C(CC(=O)NC2CC2)C1 (stereo not drawn),nt,nt,nt,nt,7,-3
O=C(O)c1[nH]c2ccc(Br)cc2c1CCN1C(=O)c2cccc([N+](=O)[O-])c2C1=O,5,53*,12,2,-7,11
Cc1cccc(OCC(=O)OC(C)CN2CCCCC2)c1 (stereo not drawn),2,3,4,5,4,-1
Cc1ccc(S(=O)(=O)N2CCCCC2)cc1NC(=O)COC(=O)c1cc[n+]([O-])cc1,-1,3,-1,12,0,1
O=C(CS(=O)(=O)c1cn(Cc2ccc(Cl)cc2)c2ccccc12)N1CCCCC1,-2,28*,0,-8,4,-3
COC(=O)c1cccc(NC(=O)CCc2c(C)noc2C)c1,0,-3,0,14,-9,-1
Cc1ccccc1-c1nc2cc(Cl)ccc2c(=O)o1,16,0,-4,-5,-20,-2
O=C1NC(CCc2ccccc2)C(=O)N1CCOc1cccc(Br)c1 (stereo not drawn),1,26*,13,2,-27,1
COc1cccc(/C=N/NC(=O)c2cc3c(OC)ccc(OC)c3[nH]2)c1O,-6,29*,24,40*,25,3
COc1ccccc1NC(=O)c1cc2c(=O)n(C)c3ccccc3c2n1C,6,5,1,11,-30,0
Cc1cc(C)c(OCC(=O)OCC(=O)NCC2CCCCC2)c(C)c1,-6,4,31*,3,-9,-4
COc1ccc(C(=O)/C=C/c2cccs2)c(OC(=O)N2CCOCC2)c1,3,-1,4,7,-2,0
CCn1c(SCC(=O)c2c(N)n(C3CC3)c(=O)[nH]c2=O)nnc1-c1ccoc1C,3,1,-1,0,-1,2
COc1cc2c(cc1NC(=O)C(C)NCc1ccccc1)oc1ccccc12 (stereo not drawn),-7,0,26*,6,-52,-9
C=CC[n+]1c(-c2ccc(Cl)cc2Cl)csc1Nc1ccc(NC(C)=O)cc1,33*,8,25*,10,18,1
Cc1cc(/C=C2\SC(=S)NC2=O)c(C)n1C1CC1,12,3,32*,9,18,10
CC(=O)Nc1ccc(C(=O)OCc2ccc(F)cc2Cl)cc1,19,-1,5,-5,-9,-3
Cc1cc(C)n(CCNc2nc3nonc3nc2N2CCCCC2)n1,-1,5,28*,0,9,2
COc1ccc2ccccc2c1C(=O)/C=C\c1ccoc1,6,1,27*,0,-9,-3
O=S(=O)(Nc1ccccc1Cl)c1ccc(NS(=O)(=O)c2cccs2)cc1,15,13,26*,11,-4,2
SMILES,PAFAH2 inh,PAFAH1B2 inh,pPAFAH FP inh,PAFAH1B3 FP inh,HTRA1 inhibitor,DAGLB inhibitor
NNC(=O)c1nc[nH]c1C(=O)Nc1ccccc1,-9,-2,-3,8,-17,-3
CCc1noc(C)c1C(=O)NNC(=O)COc1ccccc1C,6,9,-3,2,6,-2
COc1ccccc1CNC(=O)CCc1nnc2ccc(NCCCN3CCCC3=O)nn12,3,0,0,1,3,-1
Cc1ccccc1NS(=O)(=O)c1ccc(NC(=O)CSCc2ccc(Br)cc2)cc1,-41,-16,26*,-37,-76,-14
O=C(O)c1ccc(S(=O)(=O)N(Cc2ccc(F)cc2)C2CCCCC2)cc1,0,26*,3,-2,-4,3
O=C(COC(=O)c1ccccc1F)Nc1ccc(S(=O)(=O)N2CCOCC2)cc1,2,6,8,5,0,-3
Cc1cc(Br)cc(Br)c1OCC(=O)NNC(=O)CCC(=O)NCc1ccccc1,0,3,nt,7,5,0
COCCN(CC(=O)Nc1cccc(C)c1C)C(=O)c1ccc(-n2cccn2)cc1,6,-1,3,8,-5,2
CCS(=O)(=O)N1Cc2ccccc2CC1C(=O)Nc1nnc(SCc2ccc(F)cc2)s1 (stereo not drawn),-3,9,25*,2,-41,3
O=C1c2c(O)cccc2C(C2OC(CO)[C@@H](O)[C@H](O)[C@H]2O)c2cc(CO)cc(O)c21 (stereo partly drawn),-5,8,2,-1,11,1
Cc1cc(C)nc(N/N=C/c2cc(Br)ccc2O)n1,-1,3,3,6,-4,3
O=C1CS/C(=N\C(=O)N2c3ccccc3Sc3ccccc32)N1,-5,25*,26*,-1,-5,3
COc1cc(C2Nc3cccc4cccc(c34)N2)ccc1OC(C)=O,5,10,11,38*,11,3
CSc1nc(C)c(C(=O)C[n+]2ccccc2)cc1C#N,2,-3,5,0,-1,1
Cc1ccc([C@@H]2CC=C(C(=O)O)[C@H](c3ccc(C(C)(C)C)cc3)N2S(=O)(=O)c2ccc(C)cc2)cc1,-1,87*,15,-3,-96,14
O=C(Oc1ccc(N(C(=O)c2ccncc2)S(=O)(=O)c2ccc(F)cc2)cc1)c1ccncc1,7,4,6,-2,2,1
COc1cc(/C=C(\C#N)C(=O)NCC2CCCO2)ccc1O (stereo not drawn),2,-1,6,11,1,1

# Screening results deposited in PubChem BioAssay by The Scripps Research Institute Molecular Screening Center.
